Laboratory results taken from ChEMBL document CHEMBL2218924, “A broad activity screen in support of a chemogenomic map for kinase signalling research and drug discovery” (Biochem J, 2013).

How the values were obtained:
[1] = target: T1, Protein kinase C zeta type (Homo sapiens) (UniProt Q05513); settings: at 1 µM
T1 sequence (whole entry): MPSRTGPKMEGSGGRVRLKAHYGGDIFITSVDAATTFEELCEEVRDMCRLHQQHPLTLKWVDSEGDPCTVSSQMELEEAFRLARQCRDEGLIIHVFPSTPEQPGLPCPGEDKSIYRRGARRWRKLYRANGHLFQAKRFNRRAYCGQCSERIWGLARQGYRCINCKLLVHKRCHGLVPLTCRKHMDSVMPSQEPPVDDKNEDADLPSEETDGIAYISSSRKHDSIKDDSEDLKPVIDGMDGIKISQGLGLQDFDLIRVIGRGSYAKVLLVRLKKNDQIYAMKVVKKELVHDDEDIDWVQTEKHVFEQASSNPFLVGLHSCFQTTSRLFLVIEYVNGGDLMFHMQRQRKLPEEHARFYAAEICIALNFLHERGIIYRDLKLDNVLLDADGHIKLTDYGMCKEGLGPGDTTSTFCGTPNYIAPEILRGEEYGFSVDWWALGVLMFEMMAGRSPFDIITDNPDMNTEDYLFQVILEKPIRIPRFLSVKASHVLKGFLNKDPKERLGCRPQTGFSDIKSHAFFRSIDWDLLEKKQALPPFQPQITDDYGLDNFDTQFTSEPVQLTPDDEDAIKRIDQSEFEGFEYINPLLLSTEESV

[2] = target: T2, Mitogen-activated protein kinase kinase kinase 5 (Homo sapiens) (UniProt Q99683); settings: at 10 µM
T2 sequence (whole entry): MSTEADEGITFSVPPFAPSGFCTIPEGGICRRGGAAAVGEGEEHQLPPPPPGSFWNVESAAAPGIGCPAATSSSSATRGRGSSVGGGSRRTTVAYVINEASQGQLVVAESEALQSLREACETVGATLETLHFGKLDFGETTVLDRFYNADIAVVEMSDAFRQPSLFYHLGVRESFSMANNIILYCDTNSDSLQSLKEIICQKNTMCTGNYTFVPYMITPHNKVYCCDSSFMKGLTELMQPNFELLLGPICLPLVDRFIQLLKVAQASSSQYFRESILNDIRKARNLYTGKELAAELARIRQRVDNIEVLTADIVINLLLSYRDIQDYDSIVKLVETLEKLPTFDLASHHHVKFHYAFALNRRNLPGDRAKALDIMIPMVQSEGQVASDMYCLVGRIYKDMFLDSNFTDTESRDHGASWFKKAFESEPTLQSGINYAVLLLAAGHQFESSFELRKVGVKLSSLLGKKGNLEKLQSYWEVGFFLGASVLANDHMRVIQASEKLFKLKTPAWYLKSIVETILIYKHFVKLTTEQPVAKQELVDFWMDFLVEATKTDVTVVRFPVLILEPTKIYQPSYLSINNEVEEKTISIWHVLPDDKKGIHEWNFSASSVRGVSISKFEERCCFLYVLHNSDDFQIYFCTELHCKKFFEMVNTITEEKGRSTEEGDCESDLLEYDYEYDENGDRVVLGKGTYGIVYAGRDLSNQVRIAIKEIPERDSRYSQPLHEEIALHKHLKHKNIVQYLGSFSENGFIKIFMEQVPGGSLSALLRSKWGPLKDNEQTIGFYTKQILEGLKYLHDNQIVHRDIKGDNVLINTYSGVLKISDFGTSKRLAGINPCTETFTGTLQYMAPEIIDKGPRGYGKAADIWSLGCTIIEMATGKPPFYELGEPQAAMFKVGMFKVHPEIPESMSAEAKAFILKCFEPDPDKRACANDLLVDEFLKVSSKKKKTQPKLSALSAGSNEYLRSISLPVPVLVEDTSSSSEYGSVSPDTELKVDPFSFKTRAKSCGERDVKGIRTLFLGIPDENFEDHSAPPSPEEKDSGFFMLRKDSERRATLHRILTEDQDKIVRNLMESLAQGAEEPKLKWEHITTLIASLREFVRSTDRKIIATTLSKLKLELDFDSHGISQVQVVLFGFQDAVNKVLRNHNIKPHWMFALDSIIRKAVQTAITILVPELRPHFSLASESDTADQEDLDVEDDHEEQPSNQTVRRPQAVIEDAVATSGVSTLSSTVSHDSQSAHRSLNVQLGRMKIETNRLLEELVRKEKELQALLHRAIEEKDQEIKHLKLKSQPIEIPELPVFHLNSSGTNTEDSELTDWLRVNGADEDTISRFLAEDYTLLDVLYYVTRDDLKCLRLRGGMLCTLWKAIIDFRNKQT

[3] = target: Tyrosine-protein kinase ABL1 (Homo sapiens) (UniProt P00519); settings: at 1 µM
[4] = target: Tyrosine-protein kinase ABL1 (Homo sapiens) (UniProt P00519); settings: at 10 µM
[5] = target: Tyrosine-protein kinase ABL2 (Homo sapiens) (UniProt P42684); settings: at 1 µM
[6] = target: Tyrosine-protein kinase ABL2 (Homo sapiens) (UniProt P42684); settings: at 10 µM
[7] = target: T3, Aurora kinase A (Homo sapiens) (UniProt O14965); settings: at 1 µM
T3 sequence (whole entry): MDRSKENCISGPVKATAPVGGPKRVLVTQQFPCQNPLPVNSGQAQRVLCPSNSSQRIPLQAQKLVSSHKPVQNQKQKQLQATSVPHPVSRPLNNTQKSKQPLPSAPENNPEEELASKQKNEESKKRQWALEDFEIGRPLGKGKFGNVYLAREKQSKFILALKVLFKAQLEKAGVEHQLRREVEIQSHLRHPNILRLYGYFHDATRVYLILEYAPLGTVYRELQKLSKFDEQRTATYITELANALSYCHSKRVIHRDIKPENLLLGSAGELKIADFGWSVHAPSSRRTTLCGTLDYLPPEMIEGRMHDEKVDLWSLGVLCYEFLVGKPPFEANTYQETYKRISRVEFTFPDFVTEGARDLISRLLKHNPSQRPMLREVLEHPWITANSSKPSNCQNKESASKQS

[8] = target: T3, Aurora kinase A (Homo sapiens); settings: at 10 µM
[9] = target: Aurora kinase B (Homo sapiens) (UniProt Q96GD4); settings: at 1 µM
[10] = target: Aurora kinase B (Homo sapiens) (UniProt Q96GD4); settings: at 10 µM
[11] = target: T4, Aurora kinase C (Homo sapiens) (UniProt Q9UQB9); settings: at 1 µM
T4 sequence (whole entry): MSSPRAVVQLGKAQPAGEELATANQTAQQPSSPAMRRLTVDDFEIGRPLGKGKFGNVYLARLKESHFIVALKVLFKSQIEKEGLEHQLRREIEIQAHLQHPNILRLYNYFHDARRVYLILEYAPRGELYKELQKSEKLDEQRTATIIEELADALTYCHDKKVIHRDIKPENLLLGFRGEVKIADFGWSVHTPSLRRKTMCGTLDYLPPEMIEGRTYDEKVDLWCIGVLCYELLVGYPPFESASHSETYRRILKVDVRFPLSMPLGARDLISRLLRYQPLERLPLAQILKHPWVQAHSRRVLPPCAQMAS

[12] = target: T4, Aurora kinase C (Homo sapiens); settings: at 10 µM
[13] = target: Tyrosine-protein kinase receptor UFO (Homo sapiens) (UniProt P30530); settings: at 1 µM
[14] = target: Tyrosine-protein kinase receptor UFO (Homo sapiens) (UniProt P30530); settings: at 10 µM
[15] = target: Protein-tyrosine kinase 6 (Homo sapiens) (UniProt Q13882); settings: at 1 µM
[16] = target: Protein-tyrosine kinase 6 (Homo sapiens) (UniProt Q13882); settings: at 10 µM
[17] = target: Tyrosine-protein kinase BTK (Homo sapiens) (UniProt Q06187); settings: at 1 µM
[18] = target: Tyrosine-protein kinase BTK (Homo sapiens) (UniProt Q06187); settings: at 10 µM
[19] = target: Tyrosine-protein kinase Blk (Homo sapiens) (UniProt P51451); settings: at 1 µM
[20] = target: Tyrosine-protein kinase Blk (Homo sapiens) (UniProt P51451); settings: at 10 µM

Sequence of Protein-tyrosine kinase 6 (Homo sapiens) (Q13882 whole entry, looked up): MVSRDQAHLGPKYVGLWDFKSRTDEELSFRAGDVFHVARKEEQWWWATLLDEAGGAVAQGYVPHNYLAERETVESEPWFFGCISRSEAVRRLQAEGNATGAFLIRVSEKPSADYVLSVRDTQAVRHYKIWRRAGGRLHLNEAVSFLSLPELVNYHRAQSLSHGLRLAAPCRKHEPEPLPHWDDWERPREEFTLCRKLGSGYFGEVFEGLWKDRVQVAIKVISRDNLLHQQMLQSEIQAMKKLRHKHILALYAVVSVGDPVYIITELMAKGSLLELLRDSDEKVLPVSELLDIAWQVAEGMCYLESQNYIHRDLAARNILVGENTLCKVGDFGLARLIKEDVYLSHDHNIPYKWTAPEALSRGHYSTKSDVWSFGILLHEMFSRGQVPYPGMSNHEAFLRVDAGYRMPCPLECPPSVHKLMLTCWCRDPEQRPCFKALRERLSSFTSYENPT
Sequence of Tyrosine-protein kinase receptor UFO (Homo sapiens) (P30530 whole entry): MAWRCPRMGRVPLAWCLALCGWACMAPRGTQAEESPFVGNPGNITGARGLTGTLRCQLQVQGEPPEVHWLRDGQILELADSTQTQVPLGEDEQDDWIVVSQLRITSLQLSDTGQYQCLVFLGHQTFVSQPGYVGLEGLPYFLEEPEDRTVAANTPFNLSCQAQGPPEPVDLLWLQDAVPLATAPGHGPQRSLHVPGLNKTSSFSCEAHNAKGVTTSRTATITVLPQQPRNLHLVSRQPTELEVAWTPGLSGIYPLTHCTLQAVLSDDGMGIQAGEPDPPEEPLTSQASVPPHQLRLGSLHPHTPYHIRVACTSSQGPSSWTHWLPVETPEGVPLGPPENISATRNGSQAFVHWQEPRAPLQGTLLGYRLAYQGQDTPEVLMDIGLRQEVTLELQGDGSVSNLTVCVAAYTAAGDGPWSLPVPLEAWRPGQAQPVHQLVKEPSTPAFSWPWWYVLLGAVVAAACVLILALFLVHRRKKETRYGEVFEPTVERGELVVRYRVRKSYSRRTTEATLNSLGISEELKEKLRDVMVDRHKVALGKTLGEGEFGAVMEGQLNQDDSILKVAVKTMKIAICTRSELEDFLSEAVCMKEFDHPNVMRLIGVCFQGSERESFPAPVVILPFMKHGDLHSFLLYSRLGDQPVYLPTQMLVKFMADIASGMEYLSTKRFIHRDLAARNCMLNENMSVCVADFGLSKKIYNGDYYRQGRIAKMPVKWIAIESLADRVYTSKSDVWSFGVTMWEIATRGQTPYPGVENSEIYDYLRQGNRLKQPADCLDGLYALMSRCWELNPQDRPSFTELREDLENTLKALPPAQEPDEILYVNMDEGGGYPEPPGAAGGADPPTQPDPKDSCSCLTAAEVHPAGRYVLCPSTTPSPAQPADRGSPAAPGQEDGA
Sequence of Tyrosine-protein kinase Blk (Homo sapiens) (P51451 2-505 limits assumed): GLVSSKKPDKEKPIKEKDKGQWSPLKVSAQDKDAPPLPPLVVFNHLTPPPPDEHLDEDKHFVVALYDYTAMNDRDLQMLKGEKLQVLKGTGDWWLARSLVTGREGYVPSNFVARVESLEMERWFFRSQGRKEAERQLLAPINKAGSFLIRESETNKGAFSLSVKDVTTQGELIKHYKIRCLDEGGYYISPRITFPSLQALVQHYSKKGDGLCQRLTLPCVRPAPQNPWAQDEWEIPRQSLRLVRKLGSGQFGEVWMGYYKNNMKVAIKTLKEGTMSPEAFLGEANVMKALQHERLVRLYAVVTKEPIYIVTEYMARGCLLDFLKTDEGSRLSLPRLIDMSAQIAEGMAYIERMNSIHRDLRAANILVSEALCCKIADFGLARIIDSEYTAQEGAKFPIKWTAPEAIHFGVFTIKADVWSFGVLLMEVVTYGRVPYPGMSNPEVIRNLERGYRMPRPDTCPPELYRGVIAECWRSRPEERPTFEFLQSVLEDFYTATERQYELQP
Sequence of Tyrosine-protein kinase ABL1 (Homo sapiens) (P00519 whole entry): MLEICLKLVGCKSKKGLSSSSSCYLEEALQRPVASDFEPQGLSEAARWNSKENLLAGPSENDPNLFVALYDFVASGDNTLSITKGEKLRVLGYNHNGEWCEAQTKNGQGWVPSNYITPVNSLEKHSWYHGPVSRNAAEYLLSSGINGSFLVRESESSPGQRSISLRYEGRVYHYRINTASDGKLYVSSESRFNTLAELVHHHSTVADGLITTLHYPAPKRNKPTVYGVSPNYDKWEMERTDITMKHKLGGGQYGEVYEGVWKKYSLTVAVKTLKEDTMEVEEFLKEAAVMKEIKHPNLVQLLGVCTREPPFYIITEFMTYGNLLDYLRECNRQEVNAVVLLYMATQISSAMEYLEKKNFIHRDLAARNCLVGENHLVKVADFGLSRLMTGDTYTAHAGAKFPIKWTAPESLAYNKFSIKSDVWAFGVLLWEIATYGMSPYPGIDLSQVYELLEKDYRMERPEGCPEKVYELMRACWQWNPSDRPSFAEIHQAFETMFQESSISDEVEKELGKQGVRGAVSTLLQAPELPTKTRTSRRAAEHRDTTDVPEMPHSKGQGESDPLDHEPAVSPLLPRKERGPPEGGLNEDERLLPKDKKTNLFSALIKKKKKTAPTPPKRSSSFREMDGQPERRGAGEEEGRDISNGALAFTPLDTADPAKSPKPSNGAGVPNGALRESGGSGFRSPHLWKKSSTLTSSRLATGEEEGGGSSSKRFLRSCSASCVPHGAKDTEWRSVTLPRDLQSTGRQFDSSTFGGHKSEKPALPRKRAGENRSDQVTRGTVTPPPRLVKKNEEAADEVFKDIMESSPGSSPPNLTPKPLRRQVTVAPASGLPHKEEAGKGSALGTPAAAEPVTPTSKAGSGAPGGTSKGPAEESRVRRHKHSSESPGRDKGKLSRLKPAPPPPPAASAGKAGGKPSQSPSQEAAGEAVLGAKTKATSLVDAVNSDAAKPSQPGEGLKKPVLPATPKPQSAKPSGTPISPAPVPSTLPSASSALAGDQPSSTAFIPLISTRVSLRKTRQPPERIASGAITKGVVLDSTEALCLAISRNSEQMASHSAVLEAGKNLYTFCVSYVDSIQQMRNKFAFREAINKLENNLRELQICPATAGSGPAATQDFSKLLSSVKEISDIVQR
Sequence of Aurora kinase B (Homo sapiens) (Q96GD4 whole entry): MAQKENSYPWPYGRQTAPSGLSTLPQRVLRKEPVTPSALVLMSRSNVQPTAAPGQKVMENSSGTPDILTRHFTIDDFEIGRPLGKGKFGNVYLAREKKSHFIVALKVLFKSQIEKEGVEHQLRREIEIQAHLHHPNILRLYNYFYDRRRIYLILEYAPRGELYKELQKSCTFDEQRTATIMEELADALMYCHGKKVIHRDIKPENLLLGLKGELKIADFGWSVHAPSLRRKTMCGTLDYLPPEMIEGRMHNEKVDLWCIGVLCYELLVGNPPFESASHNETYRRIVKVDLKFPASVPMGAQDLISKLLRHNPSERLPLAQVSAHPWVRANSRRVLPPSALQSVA
Sequence of Tyrosine-protein kinase BTK (Homo sapiens) (Q06187 whole entry): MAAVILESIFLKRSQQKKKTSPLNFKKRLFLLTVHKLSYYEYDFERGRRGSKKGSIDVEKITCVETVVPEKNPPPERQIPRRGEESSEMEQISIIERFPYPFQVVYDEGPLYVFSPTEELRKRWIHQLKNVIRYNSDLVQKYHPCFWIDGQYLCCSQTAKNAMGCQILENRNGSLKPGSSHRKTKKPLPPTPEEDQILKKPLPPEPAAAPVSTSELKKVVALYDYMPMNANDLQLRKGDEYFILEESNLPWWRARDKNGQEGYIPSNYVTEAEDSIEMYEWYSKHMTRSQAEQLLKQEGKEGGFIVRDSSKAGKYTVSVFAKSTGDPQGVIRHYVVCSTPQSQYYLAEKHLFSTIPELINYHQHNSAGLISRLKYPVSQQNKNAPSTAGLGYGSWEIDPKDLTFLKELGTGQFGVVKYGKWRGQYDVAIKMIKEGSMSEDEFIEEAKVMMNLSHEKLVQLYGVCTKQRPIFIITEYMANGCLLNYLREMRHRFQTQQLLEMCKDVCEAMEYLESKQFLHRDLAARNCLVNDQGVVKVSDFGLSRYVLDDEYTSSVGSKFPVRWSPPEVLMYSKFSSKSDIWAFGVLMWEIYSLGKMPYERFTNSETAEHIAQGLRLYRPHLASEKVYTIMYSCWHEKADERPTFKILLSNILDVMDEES

Structure (SMILES)	residual activity [1]	residual activity [2]	residual activity [3]	residual activity [4]	residual activity [5]	residual activity [6]	residual activity [7]	residual activity [8]	residual activity [9]	residual activity [10]	residual activity [11]	residual activity [12]	residual activity [13]	residual activity [14]	residual activity [15]	residual activity [16]	residual activity [17]	residual activity [18]	residual activity [19]	residual activity [20]
CC(C)n1cnc2c(NCc3ccccc3)nc(NCCCO)nc21	98% (inactive)	102%	96%	81%	93%	89%	109%	114%	99%	85%	95%	89%	105%	75%	89%	82%	93%	94%	78%	71%
CCN(CC)C(=O)c1ccc(Nc2nc(OCC3CCCCC3)c3nc[nH]c3n2)cc1	96% (inactive)	24%	46%	6%	52%	9%	1%	5%	-1%	0%	1%	2%	27%	7%	54%	11%	34%	-2%	20%	1%
COc1cc2ncnc(Nc3ccc(O)c(Br)c3)c2cc1OC	96% (inactive)	82%	64%	13%	76%	22%	49%	26%	43%	2%	45%	10%	36%	17%	18%	1%	80%	33%	21%	3%
O=c1cc(-c2cccc3c2Sc2ccccc2S3)oc(N2CCOCC2)c1	107% (inactive)	98%	99%	89%	97%	90%	101%	120%	105%	92%	102%	92%	102%	86%	109%	96%	87%	80%	101%	76%
O=C1Nc2ccccc2/C1=C1/Nc2ccccc2/C1=N\OCCC(O)CO (stereo not given)	95% (inactive)	29%	61%	43%	45%	18%	7%	3%	-1%	-1%	43%	30%	12%	5%	56%	53%	12%	-2%	4%	0%
O=C1NC(=O)/C(=C\c2ccc3nccnc3c2)S1	104% (inactive)	80%	100%	81%	89%	86%	94%	46%	71%	39%	106%	59%	75%	54%	99%	103%	99%	93%	114%	79%
N#C/C(=C(\N)Sc1ccc(N)cc1)c1ccccc1C(F)(F)F	105% (inactive)	103%	94%	87%	88%	82%	75%	70%	26%	15%	84%	83%	96%	73%	105%	114%	91%	93%	90%	79%
Oc1ccc(Nc2nc(-c3ccc(Cl)cc3)cs2)cc1	115% (inactive)	105%	94%	75%	101%	72%	115%	122%	124%	71%	90%	92%	114%	80%	107%	102%	95%	84%	111%	86%
CC[n+]1c(/C=C/N(C)c2ccccc2)n(-c2ccccc2)c2ccc(-c3nc4ccccc4s3)cc21	107% (inactive)	102%	115%	146%	112%	85%	117%	139%	139%	91%	107%	93%	134%	58%	109%	94%	87%	58%	100%	55%
COc1ccc(CNc2nc(N(CCO)CCO)nc3c2ncn3C(C)C)cc1	105% (inactive)	85%	100%	73%	113%	76%	89%	96%	95%	73%	75%	85%	92%	75%	104%	101%	88%	86%	96%	83%
O=C(O)c1ccc2c3c1cccc3c(=O)n1c3ccccc3nc21	112% (inactive)	72%	101%	80%	91%	74%	72%	16%	64%	18%	82%	43%	61%	35%	110%	105%	88%	83%	99%	81%
Oc1c2ccccc2c2c3c(cccc13)N=N2	110% (inactive)	5%	83%	56%	87%	72%	19%	2%	1%	0%	9%	4%	50%	17%	95%	95%	88%	57%	97%	45%
C[C@@H](N)[C@H]1CC[C@H](C(=O)Nc2ccncc2)CC1	103% (inactive)	96%	113%	101%	107%	100%	95%	89%	73%	82%	96%	72%	102%	103%	97%	89%	101%	104%	92%	100%
CN(C)c1ccc(/C=C2\C(=O)Nc3ccccc32)cc1	118% (inactive)	99%	100%	87%	103%	89%	56%	26%	13%	4%	88%	39%	78%	49%	112%	97%	113%	86%	87%	62%
NC(=O)c1ccc2[nH]c(-c3ccc(Oc4ccc(Cl)cc4)cc3)nc2c1	99% (inactive)	61%	106%	130%	128%	95%	88%	86%	68%	34%	72%	79%	107%	70%	102%	103%	89%	86%	103%	77%
Oc1ccc(-c2nc(-c3ccc(F)cc3)c(-c3ccncc3)[nH]2)cc1	113% (inactive)	80%	98%	95%	78%	41%	105%	89%	69%	58%	113%	95%	121%	83%	49%	5%	108%	77%	109%	44%
COc1cccc(-c2cc(=O)c3ccccc3o2)c1N	111% (inactive)	112%	111%	92%	115%	74%	122%	107%	113%	103%	99%	94%	119%	111%	105%	105%	94%	100%	114%	103%
CNc1cc2c(Nc3cccc(Br)c3)ncnc2cn1	99% (inactive)	112%	85%	87%	93%	79%	60%	71%	43%	10%	85%	64%	75%	69%	69%	53%	98%	83%	103%	65%
